Results on 40 molecules are retold here after the supplement of paper PMC13380429.

Values without a mark were called inactive.

The experiment has as its system Vero E6 infected with SARS-CoV-2. Put plainly: inhibition of SARS-CoV-2 cytopathic effect; higher = more antiviral protection, active = above 15. Particulars: 833.33 nM; 48 h. (Protection from cytopathic effect is a common read-out in antiviral testing.)
Turning to `Cc1cc(I)ccc1Nc1c(C(=O)NOCC2CC2)cc(F)c(F)c1F`, the “inhibition of SARS-CoV-2 cytopathic effect” value (“inhibition” below) is -0.67%.
The same measure for `c1ccc2c(-c3cnn4cc(-c5ccc(N6CCNCC6)cc5)cnc34)ccnc2c1`: -6.31%; for `CCCOc1ccc(S(=O)(=O)N2CCN(CCO)CC2)cc1-c1nc2c(CCC)cn(CC)c2c(=O)[nH]1` [mirodenafil]: -3.18%; for `N#CC(c1ccnc(OCc2ccc(CN3CCOCC3)cc2)n1)c1nc2ccccc2s1` (stereo not given): 2.82%.
The same measure for `C[C@@H]1CN(c2c(F)c(F)c3c(=O)c(C(=O)O)cn(C4CC4)c3c2F)C[C@H](C)N1` [orbifloxacin]: -4.29%; for `COCC(=O)Nc1c(I)c(C(=O)NCC(O)CO)c(I)c(C(=O)N(C)CC(O)CO)c1I` (stereo not given) [iopromide]: -0.15%.
The same measure for `O=C(c1ccccc1)C(O)c1ccccc1` (stereo not given) [benzoin]: 1.45%; for `N=C(N)NCCCC[C@@H]1NC(=O)CCSSC[C@@H](C(N)=O)NC(=O)[C@@H]2CCCN2C(=O)[C@H](Cc2c[nH]c3ccccc23)NC(=O)[C@H](CC(=O)O)NC(=O)CNC1=O` [eptifibatide]: 2.75%; for `NNCCc1ccccc1` [phenelzine]: -0.81%.
`O=C(Nc1ccc(C(O)(C(F)(F)F)C(F)(F)F)cc1)c1ccc(C(F)(F)F)cc1`: the “inhibition” value is 1.02%.
With `Cc1ccc(Oc2ccccc2-c2csc(N=C3NCCCN3)n2)c(C)c1` [abafungin], the “inhibition” value was -1.03%.
On to `Nc1c(S(=O)(=O)O)cc(Nc2cccc3ccccc23)c2c1C(=O)c1ccccc1C2=O`, for which the “inhibition” value was -1.16%.
Regarding `Nc1ccc(S(=O)(=O)Nc2ccccn2)cc1` [sulfapyridine], the “inhibition” value is -1.04%.
The value for `C[C@H](Cc1ccc(OCC(=O)O)cc1)NC[C@H](O)c1cccc(Cl)c1` was 0.59%; that for `c1ccc(CNCc2ccc(CN3CCCNCCNCCCNCC3)cc2)nc1` was 1.72%; that for `NC1=N[C@@](c2cccc(-c3cncnc3)c2)(c2ccnc(C(F)F)c2)c2cccc(F)c21` was -0.56%.
In the case of `CN(CCOP(=O)(O)O)C(=N)N` [creatinol-phosphate], the “inhibition” value is -2.46%.
The value for `CCOc1ccc(-c2nc(-c3cccc4c3CCC4NCCO)no2)cc1OCC` (stereo not given) was 0.77%; that for `O=C(Oc1ccc(Br)cc1)N1CCN2CCC1CC2` was 1.51%.
For the molecule `CC[C@H](C)n1cc(C)c2c(C(=O)NCc3c(C)cc(C)[nH]c3=O)cc(-c3ccc(N4CCNCC4)nc3)cc21`, the “inhibition” value is 1.5%.
Take `CCCCCCCN(CC)CCC[C@@H](O)c1ccc(NS(C)(=O)=O)cc1` (racemic) [ibutilide]: the “inhibition” value was 0.97%.
The same measure for `Cc1ccc(Cl)c(Nc2ccccc2C(=O)O)c1Cl` [meclofenamic-acid]: 0.39%; for `COC(F)(F)C(Cl)Cl` [methoxyflurane]: 0.29%.
The value for `O=P(O)(O)CN(CCN(CP(=O)(O)O)CP(=O)(O)O)CP(=O)(O)O` was 2.43%; that for `O=C(NCCCNc1nc(Nc2cccc(NC(=O)N3CCCC3)c2)ncc1I)c1cccs1` was -5.21%; that for `C=C1CC[C@H](O)C/C1=C/C=C1\CCC[C@]2(C)[C@@H]([C@H](C)CCCC(C)(C)O)CC[C@@H]12` [calcifediol] was -0.54%.
The value for `C#Cc1cccc(Nc2ncnc3cc(OCCOC)c(OCCO)cc23)c1` was -4.18%; that for `O=C(O)c1ccc2c(c1)nc(Nc1cccc(Cl)c1)c1ccncc12` was 0.52%; that for `CCCCCCCCCCCCCCCC(=O)OC(CC(=O)[O-])C[N+](C)(C)C` (stereo not given) [palmitoylcarnitine] was -1.19%.
Consider `CNc1ncc2cc(-c3cc(NC(=O)NCCC(C)(C)C)c(F)cc3C)c(C)nc2n1`, for which the “inhibition” value is -4.43%.
In the case of `Cc1ccc(OCCSc2ncccn2)c(Br)c1`, the “inhibition” value was -4.19%.
The same measure for `NC(=O)c1ccc[n+]([C@@H]2O[C@H](COP(=O)([O-])OP(=O)(O)OC[C@H]3O[C@@H](n4cnc5c(N)ncnc54)[C@H](O)[C@@H]3O)[C@@H](O)[C@H]2O)c1` [nadide]: -0.61%.
The same measure for `CCN1CCN(C(=O)Cc2ccc(Nc3ncc(F)c(Nc4ccc(C(=O)Nc5ccccc5Cl)cc4)n3)cc2)CC1` [aurora-a-inhibitor-i]: 0.9%; for `N[C@@H](CS)C(=O)O` [L-cysteine]: -1.16%; for `COc1cc(Br)c(Nc2nc(-c3c(C)nc4ncccn34)cs2)c(Br)c1`: -3.16%.
The same measure for `Cc1nc(Nc2ncc(C(=O)Nc3c(C)cccc3Cl)s2)cc(N2CCN(CCO)CC2)n1` [dasatinib]: -12.6%; for `Cc1cc(O)c2c(c1)C(=O)c1cccc(O)c1C2=O` [chrysophanic-acid]: -0.5%.
For the molecule `CC(=O)NC[C@H]1CN(c2ccc(N3CCOCC3)c(F)c2)C(=O)O1` [linezolid], the “inhibition” value is -0.71%.
The value for `c1coc(-c2nnc3sc(C4CCCCC4)nn23)c1` [cardionogen-1] was -1.37%.
As to `O=C1NC(=O)c2c1c1c3ccccc3n3c1c1c2c2ccccc2n1C1CCC3O1`, the “inhibition” value is 4.22%.
